From PubChem BioAssay come the findings set out here.

Active and inactive are the calls of the source.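 The calls were made as follows, unless noted: active = NADPH fluorescence slope more negative than the mean of all samples by about 3 SD, 99.7% confidence; inactive = the rest.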

A short description of assay [1]: inhibitors of TNFa-induced NFkB p65 translocation, primary screen, imaging, HUVEC, MLSMR starter and 10KST1 sets (AID 438;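 active = inhibition above 20% together with a positive visual image hit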;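 also: compound added about 3h40 before a 20 min TNFalpha stimulation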;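 as to inhibition: signal is the nuclear over cytoplasmic p65 intensity ratio per well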). The note with it: HUVEC TNFa-induced p65 nuclear translocation; cell count: measured here: nuclei count (cytotoxicity indicator), at 2.08 µM; inhibition: at 2 µM, stronger effect = higher value, 0% TNFa-plus-vehicle, 100% no-TNFa wells.
Assay [2] can be described thus: reduction of polyQ htt aggregates in cells – imaging, exon1htt(103Q)mCFP cells, high-content imaging, primary screen (AID 483;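 active = visual image review flags a hit and inhibition of aggregation exceeds 20%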;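 also: compound exposure lasted 3 days before fixation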;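 as to nuclei count: percent of the per-plate median nuclei count of sample wells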). Particulars: exon1htt(103Q)mCFP cell line, aggregate imaging, at 2 µM; inhibition of aggregation: stronger effect = higher value; nuclei count: measured here: cell count, toxicity.
Assay [3] can be described thus: endothelial E-selectin expression blockers – imaging, HUVEC, immunofluorescence, MLSMR starter and 10KST1 sets, primary screen (AID 487;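 active = visually confirmed hit in the image check and inhibition above 20%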;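 as to inhibition: signal is fraction of cell area covered by stained E-selectin grains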;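 as to nuclei count: 100% = median nuclei count of all wells on the same plate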). The note with it: HUVEC TNFalpha-induced E-selectin immunofluorescence imaging, at 2 µM; inhibition: stronger effect = higher value; nuclei count: measured here: cell number, toxicity.
Assay [4] deals with Voltage-gated potassium channel subunit beta-2 (Rattus norvegicus) (UniProt P62483). Kind of assay: inhibitors of rat Kvbeta2 reductase activity – biochemical, NADPH fluorescence, primary screen (AID 622;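 active = fluorescence slope higher than the sample average by over 3 SD, cut at about -0.22 in these data, passing the limit was not always enough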;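 also: slope of raw intensity against log time taken from 70 to 1610 s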). Particulars: recombinant KvBeta, 4-cyanobenzaldehyde reduction, at 10 µM, stronger effect = higher value.
Voltage-gated potassium channel subunit beta-2 (Rattus norvegicus), sequence (P62483 whole entry, looked up): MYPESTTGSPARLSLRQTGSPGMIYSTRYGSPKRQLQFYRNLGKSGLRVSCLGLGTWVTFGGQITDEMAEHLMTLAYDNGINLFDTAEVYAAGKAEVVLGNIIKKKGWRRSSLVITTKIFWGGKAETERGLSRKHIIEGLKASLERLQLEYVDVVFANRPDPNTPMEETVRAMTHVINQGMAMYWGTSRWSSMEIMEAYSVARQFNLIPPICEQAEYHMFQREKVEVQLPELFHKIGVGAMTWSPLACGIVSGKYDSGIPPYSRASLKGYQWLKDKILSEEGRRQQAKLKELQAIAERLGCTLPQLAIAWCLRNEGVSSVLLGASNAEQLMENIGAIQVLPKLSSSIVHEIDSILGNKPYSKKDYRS
Assay [5] has the same target. Briefly: enhancers of rat Kvbeta2 NADPH turnover – biochemical, NADPH fluorescence, primary screen (AID 623).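 Also: fluorescence intensity change per second fitted from 20 to 320 s.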 The note with it: Recombinant KvBeta, NADPH fluorescence decrease slope, 10 min; at 10 µM; stronger effect = lower value.
For assay [6], the target named is Alpha-2C adrenergic receptor (Homo sapiens) (UniProt P18825). Kind of assay: compounds altering alpha2C-coupled GIRK flux – cell-based, HEK293 alpha2C/GIRK1/2, thallium flux, primary screen (AID 624;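 active = fluorescence slope after compound addition differing from the mean of all screened samples at 99.7% confidence, in either direction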;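 also: slope of fluorescence ratio to pre-addition baseline per second over 15 to 24 s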). Particulars: thallium flux BTC fluorescence, at 10 µM, actives lie on both sides.
Alpha-2C adrenergic receptor (Homo sapiens), sequence (P18825 whole entry, looked up): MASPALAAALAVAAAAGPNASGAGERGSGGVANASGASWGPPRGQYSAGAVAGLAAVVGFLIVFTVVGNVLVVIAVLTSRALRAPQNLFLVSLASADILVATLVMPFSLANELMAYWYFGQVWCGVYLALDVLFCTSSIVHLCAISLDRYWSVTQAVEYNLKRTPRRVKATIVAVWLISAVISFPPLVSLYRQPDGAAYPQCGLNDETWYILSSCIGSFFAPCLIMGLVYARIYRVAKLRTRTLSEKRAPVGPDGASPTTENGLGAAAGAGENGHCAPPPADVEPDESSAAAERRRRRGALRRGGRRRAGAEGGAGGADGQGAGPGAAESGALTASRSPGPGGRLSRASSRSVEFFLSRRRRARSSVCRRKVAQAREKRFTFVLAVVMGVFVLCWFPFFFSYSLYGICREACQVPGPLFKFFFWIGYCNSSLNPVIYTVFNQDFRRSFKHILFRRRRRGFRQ
Assay [7] in a line: blockers of RIG-like receptor reporter activation – cell-based, Sendai virus stimulus, luciferase, 10K MLSCN set, TLR/RLR signaling modifier project, primary screen (AID 602276;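 active = inhibition at or above 50% at 10 µM; inactive = inhibition below 50%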;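 also: firefly luciferase from ISG56 promoter only with Renilla not read in this screen; 0% = Sendai virus plus DMSO and 100% = medium plus DMSO without virus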). The note with it: HEK293 RL24 IRF3 luciferase reporter, at 10 µM, stronger effect = higher value.
A short description of assay [8]: TLR3 IRF3 reporter activation blockers – cell-based, poly I:C stimulus, luciferase, 10K MLSCN set, primary screen (AID 602277;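 active = inhibition of the reporter signal at or above 50%; inactive = inhibition below 50%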). Particulars: HEK293-TLR3 RL24 IRF3 luciferase reporter, at 10 µM, stronger effect = higher value. (In general: A reporter such as luciferase makes a cellular process visible.)

Turning to `COC(=O)c1ccccc1NC(=O)COc1ccc(S(=O)(=O)N2CCCC2)cc1C`, in assay [1], the cell count amounted to 618. Further, the inhibition is 7% (inactive) in assay [1], 44.3% (inactive) in assay [3], 16.3% (inactive) in assay [7] and 6.91% (inactive) in assay [8]. Moreover, the inhibition of aggregation in assay [2] was 10.3% (inactive). The nuclei count in assay [2] came to 88.3%; in assay [3], 98.4%. For the same compound, the fluorescence slope in assay [4] is -0.405 (inactive). Moreover, the NADPH fluorescence slope in assay [5] was 4.1e-06 (inactive). Moreover, the slope in assay [6] is 0.00334 (inactive).

Turning to `CCCCNc1cc(C)oc(=O)c1C(C)=O`, the cell count in assay [1] came to 590. The inhibition in assay [1] was 10.2% (inactive); in assay [3], -81% (inactive); in assay [7], -0.373% (inactive); in assay [8] it was 22.9% (inactive). For the same compound, in assay [2], the inhibition of aggregation is 11.4% (inactive). Also, the nuclei count in assay [2] was 97.3%; in assay [3] it was 123%. Also, the fluorescence slope in assay [4] was -0.443 (inactive). Moreover, the NADPH fluorescence slope in assay [5] was 2e-05 (inactive). Besides, in assay [6], the slope was 0.006 (inactive).

Regarding `Cn1c(C(=O)Nc2ccc3c(c2)OCO3)cc2c(=O)n(C)c3ccccc3c21`, the cell count in assay [1] came out at 683. Also, the inhibition in assay [1] is 7% (inactive); in assay [3] it was -20.2% (inactive); in assay [7], -13.1% (inactive); in assay [8], -11.2% (inactive). Besides, the inhibition of aggregation in assay [2] was -6.4% (inactive). Moreover, the nuclei count in assay [2] and in assay [3] was 104% throughout. In assay [4], the fluorescence slope was -0.264 (inactive). Besides, in assay [5], the NADPH fluorescence slope was -2.8e-06 (inactive). The slope in assay [6] was 0.00554 (inactive).

Turning to `Cc1ccc2cc(C(c3nnnn3CC3CCCO3)N3CCCC4(CCCCC4)C3)c(=O)[nH]c2c1` (centres undefined), the cell count in assay [1] was 715. Also, the inhibition in assay [1] was 0.8% (inactive); in assay [3] it was -34% (inactive); in assay [7], 10.5% (inactive); in assay [8], 16.9% (inactive). Further, in assay [2], the inhibition of aggregation was 23.8% (inactive). Further, the nuclei count in assay [2] was determined as 106%; in assay [3], 112%. Moreover, in assay [4], the fluorescence slope was -0.618 (inactive). Besides, the NADPH fluorescence slope in assay [5] was -3.7e-05 (inactive). The slope in assay [6] is 0.00614 (inactive).

Turning to `CCOC(=O)c1c(C)oc2c1c1c(c3ccccc32)OCN(Cc2cccnc2)C1`, in assay [1], the cell count turned out to be 499. Moreover, the inhibition is -2.1% (inactive) in assay [1], -8.4% (inactive) in assay [3], -1.25% (inactive) in assay [7] and 15.3% (inactive) in assay [8]. Moreover, in assay [2], the inhibition of aggregation was 8.8% (inactive). The nuclei count in assay [2] was found to be 100%; in assay [3] it was 104%. The fluorescence slope in assay [4] is -0.367 (inactive). For the same compound, in assay [5], the NADPH fluorescence slope is 1.6e-05 (inactive). For the same compound, the slope in assay [6] is 0.00433 (inactive).

Turning to `O=C(Cn1cnc2c(nnn2Cc2ccccc2)c1=O)c1ccc(Cl)cc1`, the cell count in assay [1] is 561. The inhibition in assay [1] is 8.2% (inactive); in assay [3], -22% (inactive); in assay [7], 11.9% (inactive); in assay [8] it was 21.3% (inactive). Besides, the inhibition of aggregation in assay [2] is -6.2% (inactive). In addition, the nuclei count in assay [2] was determined as 86.3%; in assay [3], 108%. In assay [4], the fluorescence slope was -0.591 (inactive). Also, the NADPH fluorescence slope in assay [5] is -4.2e-06 (inactive). Also, the slope in assay [6] was 0.00679 (inactive).

As to `O=C(c1csc2ccccc12)n1cccn1`, the cell count in assay [1] worked out at 327. Further, the inhibition was 5.6% (inactive) in assay [1], 4.5% (inactive) in assay [3], 19% (inactive) in assay [7] and 21.3% (inactive) in assay [8]. In addition, in assay [2], the inhibition of aggregation is 6% (inactive). The nuclei count is 99.2% in assay [2] and 105% in assay [3]. For the same compound, in assay [4], the fluorescence slope is -0.502 (inactive). Further, the NADPH fluorescence slope in assay [5] was -3.1e-05 (inactive). Further, in assay [6], the slope was 0.00494 (inactive).

In the case of `CC(=O)Nc1sc2c(c1CN1CCN(c3ccccn3)CC1)CCCC2`, the cell count in assay [1] was found to be 698. Besides, the inhibition in assay [1] is -14.6% (inactive); in assay [3], 54.3% (active); in assay [7] it was 6.55% (inactive); in assay [8] it was 12.4% (inactive). Also, the inhibition of aggregation in assay [2] is 5.2% (inactive). Besides, the results for the nuclei count in assay [2] and in assay [3] were 95.6% and 95.3%, respectively. The fluorescence slope in assay [4] is -0.517 (inactive). Moreover, in assay [5], the NADPH fluorescence slope was -3.7e-05 (inactive). Also, the slope in assay [6] is 0.00435 (inactive).

`CCN(CC)CCn1c(OC)cc(=O)[nH]c1=O`: the cell count in assay [1] is 411. For the same compound, the inhibition in assay [1] was 5.3% (inactive); in assay [3], -137% (inactive); in assay [7], 10.7% (inactive); in assay [8], 18.4% (inactive). Also, the inhibition of aggregation in assay [2] was -27.5% (inactive). Also, the nuclei count in assay [2] came out at 108%; in assay [3], 114%. Also, the fluorescence slope in assay [4] was -0.503 (inactive). Besides, the NADPH fluorescence slope in assay [5] was 1.6e-06 (inactive). Moreover, in assay [6], the slope is 0.00433 (inactive).

For `CCCS(=O)(=O)Nc1c(C(=O)O)[nH]c2ccccc12`, the cell count in assay [1] came out at 665. Besides, the inhibition is -11.9% (inactive) in assay [1], -79.9% (inactive) in assay [3], 12.6% (inactive) in assay [7] and 29% (inactive) in assay [8]. Further, in assay [2], the inhibition of aggregation is -26.1% (inactive). Further, the figures for the nuclei count in assay [2] and in assay [3] were 108% and 147%, respectively. The fluorescence slope in assay [4] is -0.415 (inactive). The NADPH fluorescence slope in assay [5] was -3.3e-05 (inactive). Besides, the slope in assay [6] was 0.00314 (inactive).

As for `O=C(CSCc1ccc(F)cc1)NC1CCCC1`, the cell count in assay [1] came to 750. The inhibition was -2.8% (inactive) in assay [1], 33% (inactive) in assay [3], -26.1% (inactive) in assay [7] and -75.4% (inactive) in assay [8]. Also, in assay [2], the inhibition of aggregation was 12.7% (inactive). For the same compound, the nuclei count in assay [2] amounted to 101%; in assay [3] it was 93.5%. Also, the fluorescence slope in assay [4] was -0.493 (inactive). Further, the NADPH fluorescence slope in assay [5] is -5.3e-05 (inactive). Also, the slope in assay [6] is 0.00649 (inactive).

`O=C(NCc1ccccn1)c1cc(-n2cnnc2)ccc1Cl`: in assay [1], the cell count stood at 365. The inhibition was -3.9% (inactive) in assay [1], -3.1% (inactive) in assay [3], 2.94% (inactive) in assay [7] and 10.6% (inactive) in assay [8]. In addition, the inhibition of aggregation in assay [2] was -1.2% (inactive). Also, the nuclei count is 112% in assay [2] and 110% in assay [3]. Moreover, in assay [4], the fluorescence slope is -0.502 (inactive). Moreover, the NADPH fluorescence slope in assay [5] was -3.7e-05 (inactive). Besides, the slope in assay [6] was 0.00641 (inactive).

As to `CCOC(=O)C1(CC)NC(c2cccc(F)c2)C2C(=O)N(CC)C(=O)C21` (centres undefined), the cell count in assay [1] came to 567. Moreover, the inhibition in assay [1] is -7.7% (inactive); in assay [3], -6.6% (inactive); in assay [7], 12.4% (inactive); in assay [8], 16.3% (inactive). Also, the inhibition of aggregation in assay [2] is 21.4% (inactive). The nuclei count in assay [2] turned out to be 93.8%; in assay [3], 70.2%. Also, in assay [4], the fluorescence slope was -0.476 (inactive). The NADPH fluorescence slope in assay [5] was -0.00018 (inactive). For the same compound, the slope in assay [6] was 0.00451 (inactive).

Consider `Oc1c(C(c2ccccc2)N2CCc3ccccc3C2)sc2ncnn12` (centres undefined), for which the cell count in assay [1] stood at 651. Further, the inhibition in assay [1] is 1.3% (inactive); in assay [3], -25.4% (inactive); in assay [7] it was 12.6% (inactive); in assay [8], 30.7% (inactive). For the same compound, the inhibition of aggregation in assay [2] is -23.6% (inactive). Also, the nuclei count in assay [2] worked out at 111%; in assay [3], 117%. Moreover, the fluorescence slope in assay [4] is -0.618 (inactive). The NADPH fluorescence slope in assay [5] is -3.4e-05 (inactive). In addition, the slope in assay [6] was 0.00688 (inactive).

In general, inhibition refers to the relative decrease from the control value, in per cent.
